Sa growth 42C – S. aureus growth inhibition at 42 and 30 °C, primary screen, LtaS inhibitor project, RN4220, two temperatures; OD600, 20 h, 42 °C; active compounds read low; relative growth, % (concentration not given with the values); actives 0.53% (n = 170,000); AID 720641, 2013;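 active = relative growth at most 50% at the other temperature and 20+ points below 30 °C, or under 10% at both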
Sa helicase inh – inhibitors of S. aureus replicative helicase, primary screen, biochemical, fluorescence unwinding readout; AID 485395, 2010; actives 0.05% (n = 120,000); replicative DNA helicase (DnaC/DnaB), Staphylococcus aureus; inhibition, % (concentration not given with the values); purified S. aureus helicase, fluorescence unwinding assay; in the data active = inhibition above about 25%, passing the limit was not always enough;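 note: 0% = mean of negative control wells and 100% = mean of positive control wells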
The depositor's hits bear a star; ! = a repeat was not active. The entries come from a sample that favours hits as a whole.

`CNCC(O)COC1CCCCC1` (stereo not drawn) gave Sa growth 42C 97 and Sa helicase inh 8.
Screening Cc1cccc(C2=NN3C(=O)c4ccccc4C3C2)c1 (stereo not drawn) returned Sa growth 42C 98 and Sa helicase inh 5.
For CCN(CC)Cc1nc2sc(C)c(C)c2c(=S)[nH]1 the results were Sa growth 42C -0.7* and Sa helicase inh -13.
`O=C(CSc1nnc(NC2CC2)s1)c1ccc2c(c1)OCO2` gave Sa growth 42C 93 and Sa helicase inh 10.
Screening CCN1CCc2c(OC)cccc2C1=O returned Sa growth 42C 94 and Sa helicase inh 4.
Screening CC(O)CNc1nc2ccccc2n1CC(=O)NC(C)C(C)C (stereo not drawn) returned Sa growth 42C 83 and Sa helicase inh 8.
`O=C(Cc1ccc(S(=O)(=O)N2CCCC2)s1)Nc1ccc2c(c1)OCO2` gave Sa growth 42C 106 and Sa helicase inh -7.
CO[C@H]1C[C@H](O[C@H]2[C@H](C)[C@@H](O[C@@H]3O[C@H](C)C[C@H](N(C)C)[C@H]3OC(C)=O)[C@@H](C)C[C@@]3(CO3)C(=O)[C@H](C)[C@@H](OC(C)=O)[C@@H](C)[C@@H](C)OC(=O)[C@@H]2C)O[C@@H](C)[C@@H]1OC(C)=O was read as Sa growth 42C 3.7*.
For COc1ccccc1OCCn1c(NC(=O)c2ccccc2)nc2ccccc21 the results were Sa growth 42C 109.
Nc1nnc2c(Nc3ccccc3)nc3nonc3n12 was read as Sa growth 42C 98 and Sa helicase inh -1.
Screening O=c1cc(C(F)(F)F)[nH]c2ccc(Br)cc12 returned Sa growth 42C 26.
For O=C(CSc1nnc2n1CCCCC2)N1N=C(c2ccco2)CC1c1ccco1 (stereo not drawn) the results were Sa growth 42C 61 and Sa helicase inh 19.
Screening CCn1c(O)c(N=NC(=O)Nc2ccc(Cl)c(Cl)c2)c2ccccc21 returned Sa growth 42C -0.8* and Sa helicase inh 13.
Screening CCN1CCN(C(=O)N[C@@H](C(=O)N[C@@H]2C(=O)N3[C@@H]2SC(C)(C)[C@@H]3C(=O)O)c2ccccc2)C(=O)C1=O returned Sa growth 42C -0.5*.
For CCc1ccc2oc(-c3ccccc3)cc(=NCc3cccnc3)c2c1 the results were Sa growth 42C 96 and Sa helicase inh 48*.
For O=c1cc(C(F)(F)F)[nH]c2c(OC(F)(F)F)cccc12 the results were Sa growth 42C 3.4*.
For CN1C(=O)/C(=C2\SC(N3CCCCCC3)=NC2=O)c2ccccc21 the results were Sa growth 42C 111 and Sa helicase inh 43*.
CCn1cc(C(=O)O)c(=O)c2cc(F)c(N3CCN(C(=S)Nc4ccc5c(c4)OCO5)CC3)cc21 was read as Sa growth 42C 0.2* and Sa helicase inh 18.
Screening Clc1cc2c(c3ncccc13)OCN(CC1CCCO1)C2 (stereo not drawn) returned Sa growth 42C 1.0* and Sa helicase inh -13.
Screening NC(=O)c1cccc(-c2nn[nH]n2)c1 returned Sa growth 42C 88 and Sa helicase inh -23.
For CCCCN1C(=O)c2ccc(C(=O)OCC(=O)Nc3ncc(Cl)cc3Cl)cc2C1=O the results were Sa growth 42C 61 and Sa helicase inh 9.
For O=C(O)CCC(=O)OC[C@@H](NC(=O)C(Cl)Cl)[C@H](O)c1ccc([N+](=O)[O-])cc1 the results were Sa growth 42C 83.
For CCN(c1cccc(C)c1)S(=O)(=O)c1ccc2c(c1)SC(C)C(=O)N2 (stereo not drawn) the results were Sa growth 42C 86 and Sa helicase inh 13.
COc1ccc(-c2ocnc2C(=O)NC2CCCc3ccccc32)cc1 (stereo not drawn) was read as Sa growth 42C 114 and Sa helicase inh 4.
For Cc1ccc(CNC(=O)C2CCC(CNc3nc(=S)[nH]c4ccccc34)CC2)o1 (stereo not drawn) the results were Sa growth 42C 97 and Sa helicase inh -10.
For c1ccc(-c2c(-c3ccccc3)n(Cc3ccco3)c3ncnc(NCCCn4ccnc4)c23)cc1 the results were Sa growth 42C 0.1* and Sa helicase inh -19.
`O=C(O)c1cc2cc3ccccc3nc2s1` gave Sa growth 42C 99 and Sa helicase inh 6.
For CC(C)c1cccc(C(C)C)c1N1C(=O)C=CC1=O the results were Sa growth 42C 6.7*.
`O=C(NCCN1CCOCC1)Nc1c[nH]c2ccccc2c1=O` gave Sa growth 42C 96 and Sa helicase inh 11.
`O=C(/C=C(\O)c1ccc(Cl)cc1)C(F)(F)F` gave Sa growth 42C -0.1* and Sa helicase inh -2.
For Cc1ccc(C)[n+](C)c1 the results were Sa growth 42C 81 and Sa helicase inh 11.
CC(=O)N=Nc1c2[nH]c3ccccc3nc-2c2ccccc12 was read as Sa growth 42C 7.6* and Sa helicase inh 17.
For COC(=O)c1nc2ccccc2n1Cc1ccc(C)cc1 the results were Sa growth 42C 45* and Sa helicase inh -12.
Screening CN(Cc1ccccc1)S(=O)(=O)c1ccc2c(c1)n(C)c(=O)c(=O)n2C returned Sa growth 42C 87 and Sa helicase inh -3.
`Cc1ccccc1NC(=S)N(CCN(C)C)C(C)c1ccncc1` (stereo not drawn) gave Sa growth 42C 102 and Sa helicase inh -1.
For O=P1(NCc2ccco2)C=C(c2ccccc2)OC(c2ccccc2)=C1 the results were Sa growth 42C 103 and Sa helicase inh 2.
Screening CCCN1C(C(=O)c2ccccc2)=C(OC(=O)c2ccc(F)cc2)c2ccccc2S1(=O)=O returned Sa growth 42C 26.
Screening CC[C@H]1OC(=O)[C@H](C)C(=O)[C@H](C)[C@@H](O[C@@H]2O[C@H](C)C[C@H](N(C)C)[C@H]2O)[C@](C)(OC)C[C@@H](C)C(=O)[C@H](C)[C@@H]2N(CCCCn3cnc(-c4cccnc4)c3)C(=O)O[C@@]21C returned Sa growth 42C 93.
For CN(Cn1nc2sc3ccccc3n2c1=S)C1CCCCC1 the results were Sa growth 42C 54 and Sa helicase inh -13.
`CC(=O)Nc1ccc(S(=O)(=O)Nc2ccc([N+](=O)[O-])cc2)cc1` gave Sa growth 42C 77.
For S=C(Nc1ccc(Cl)c(Cl)c1)NC1CCCC1 the results were Sa growth 42C 1.3*.
Screening CC1CCc2c(N3CCC(O)CC3)c(F)cc3c(=O)c(C(=O)O)cn1c23 (stereo not drawn) returned Sa growth 42C -1.0*.
CCCNc1ccccc1N was read as Sa growth 42C 6.7* and Sa helicase inh 3.
For CCOC(=O)/C(C#N)=N/Nc1ccc(SC(F)F)cc1 the results were Sa growth 42C 34 and Sa helicase inh 10.
For CC1(C)SC(CNC(=O)Cc2ccccc2)NC1C(=O)O (stereo not drawn) the results were Sa growth 42C 103.
`Cc1cc(OCC(=O)NCc2ccco2)c(C)cc1Br` gave Sa growth 42C 93 and Sa helicase inh 7.
`COc1nncc(-c2cnnc(SC)n2)n1` gave Sa growth 42C 0.1* and Sa helicase inh 8.
CCC(Sc1nnc2c(n1)[nH]c1ccccc12)C(=O)Nc1ccc(S(N)(=O)=O)cc1 (stereo not drawn) was read as Sa growth 42C 95 and Sa helicase inh 13.
O=C(CCN1CCCCC1)c1ccccc1 was read as Sa growth 42C 94 and Sa helicase inh 2.
CCOC(=O)c1sc(SCCO)c2c1CC(C)(C)CC2=O was read as Sa growth 42C 106.
For COc1ccc(/C=N/NC(=S)NC(C)C)cc1 the results were Sa growth 42C 84 and Sa helicase inh 15.
For COc1cc(CC(=O)OCC(N)=O)cc(OC)c1OC the results were Sa growth 42C 96 and Sa helicase inh -14.
